Here are results for one compound from ChEMBL document CHEMBL2218924, “A broad activity screen in support of a chemogenomic map for kinase signalling research and drug discovery” (Biochem J, 2013).

Assay [1] deals with T1, Serine/threonine-protein kinase TBK1 (Homo sapiens) (UniProt Q9UHD2).
T1 sequence (whole entry): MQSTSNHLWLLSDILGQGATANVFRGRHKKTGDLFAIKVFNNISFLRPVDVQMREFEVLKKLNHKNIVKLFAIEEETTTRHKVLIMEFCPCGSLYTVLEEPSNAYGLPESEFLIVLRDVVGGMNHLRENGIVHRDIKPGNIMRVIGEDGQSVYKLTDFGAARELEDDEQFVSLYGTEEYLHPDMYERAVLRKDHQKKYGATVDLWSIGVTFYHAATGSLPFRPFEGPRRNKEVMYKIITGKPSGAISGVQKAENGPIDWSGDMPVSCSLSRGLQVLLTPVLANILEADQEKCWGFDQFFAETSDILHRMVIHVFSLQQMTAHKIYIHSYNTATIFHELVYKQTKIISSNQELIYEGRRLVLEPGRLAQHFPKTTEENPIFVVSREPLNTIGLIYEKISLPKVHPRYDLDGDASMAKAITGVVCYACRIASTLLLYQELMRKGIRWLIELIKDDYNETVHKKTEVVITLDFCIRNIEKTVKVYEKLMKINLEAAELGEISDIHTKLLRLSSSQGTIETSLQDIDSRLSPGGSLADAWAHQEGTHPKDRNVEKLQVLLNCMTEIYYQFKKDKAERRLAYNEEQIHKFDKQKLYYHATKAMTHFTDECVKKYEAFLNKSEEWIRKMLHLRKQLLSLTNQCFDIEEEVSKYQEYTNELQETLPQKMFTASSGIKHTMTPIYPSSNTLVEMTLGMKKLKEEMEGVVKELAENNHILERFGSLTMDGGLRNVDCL
Particulars: at 10 µM.

Assay [2] concerns the target T2, TGF-beta receptor type-1 (Homo sapiens) (UniProt P36897).
T2 sequence (whole entry): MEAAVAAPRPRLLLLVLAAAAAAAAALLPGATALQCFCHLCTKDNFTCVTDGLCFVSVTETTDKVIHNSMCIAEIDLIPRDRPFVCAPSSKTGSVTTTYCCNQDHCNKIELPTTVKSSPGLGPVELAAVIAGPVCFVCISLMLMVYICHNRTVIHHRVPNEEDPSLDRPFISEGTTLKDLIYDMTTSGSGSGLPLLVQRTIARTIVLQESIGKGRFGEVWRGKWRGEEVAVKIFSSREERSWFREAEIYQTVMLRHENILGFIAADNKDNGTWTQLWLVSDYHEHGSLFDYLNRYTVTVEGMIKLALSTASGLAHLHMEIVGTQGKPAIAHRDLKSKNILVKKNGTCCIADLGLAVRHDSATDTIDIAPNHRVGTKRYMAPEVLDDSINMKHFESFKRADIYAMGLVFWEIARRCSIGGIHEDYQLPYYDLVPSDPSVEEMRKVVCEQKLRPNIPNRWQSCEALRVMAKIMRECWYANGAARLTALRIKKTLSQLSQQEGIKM
Particulars: at 1 µM.

Assay [3] concerns the target T2, TGF-beta receptor type-1 (Homo sapiens). The following applies: at 10 µM.
Assay [4] deals with Insulin-like growth factor 1 receptor (Homo sapiens) (UniProt P08069). The following applies: at 1 µM.
Chain of Insulin-like growth factor 1 receptor (Homo sapiens) (P08069 31-736 limits assumed): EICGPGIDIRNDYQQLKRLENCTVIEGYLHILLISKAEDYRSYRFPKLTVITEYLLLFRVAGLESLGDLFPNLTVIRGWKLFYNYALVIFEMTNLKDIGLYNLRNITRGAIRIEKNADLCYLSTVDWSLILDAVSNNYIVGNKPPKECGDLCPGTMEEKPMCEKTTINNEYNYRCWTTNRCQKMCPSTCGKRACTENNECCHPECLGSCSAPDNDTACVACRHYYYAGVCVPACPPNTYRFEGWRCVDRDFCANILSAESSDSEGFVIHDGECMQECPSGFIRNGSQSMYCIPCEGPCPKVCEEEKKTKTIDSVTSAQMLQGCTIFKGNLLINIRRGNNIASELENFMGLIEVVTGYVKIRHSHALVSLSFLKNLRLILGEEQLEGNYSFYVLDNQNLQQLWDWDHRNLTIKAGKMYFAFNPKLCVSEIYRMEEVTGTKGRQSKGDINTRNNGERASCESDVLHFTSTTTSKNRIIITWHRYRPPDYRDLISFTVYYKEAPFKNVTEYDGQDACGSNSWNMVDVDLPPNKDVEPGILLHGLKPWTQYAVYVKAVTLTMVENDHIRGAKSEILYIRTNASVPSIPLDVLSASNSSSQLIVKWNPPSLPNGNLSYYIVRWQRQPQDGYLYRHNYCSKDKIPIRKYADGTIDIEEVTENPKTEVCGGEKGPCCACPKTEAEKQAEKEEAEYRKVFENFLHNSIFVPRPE
Chain of Insulin-like growth factor 1 receptor (Homo sapiens) (P08069 741-1367 limits assumed): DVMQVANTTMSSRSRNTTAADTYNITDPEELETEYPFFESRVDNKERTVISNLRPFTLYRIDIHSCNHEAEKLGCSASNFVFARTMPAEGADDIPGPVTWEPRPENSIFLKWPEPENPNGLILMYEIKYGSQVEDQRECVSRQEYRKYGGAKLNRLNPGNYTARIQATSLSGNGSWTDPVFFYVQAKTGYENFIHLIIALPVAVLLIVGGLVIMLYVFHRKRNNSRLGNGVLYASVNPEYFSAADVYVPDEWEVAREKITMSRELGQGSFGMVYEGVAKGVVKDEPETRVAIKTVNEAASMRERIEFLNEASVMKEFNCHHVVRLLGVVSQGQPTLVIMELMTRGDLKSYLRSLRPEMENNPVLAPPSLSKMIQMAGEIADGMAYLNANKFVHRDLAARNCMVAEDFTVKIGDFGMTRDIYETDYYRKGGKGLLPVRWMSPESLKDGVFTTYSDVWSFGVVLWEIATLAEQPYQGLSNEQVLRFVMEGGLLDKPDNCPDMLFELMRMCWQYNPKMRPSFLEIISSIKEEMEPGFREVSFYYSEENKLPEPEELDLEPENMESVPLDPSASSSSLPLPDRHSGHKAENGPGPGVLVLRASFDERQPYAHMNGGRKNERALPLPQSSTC
For assay [5] the target is unchanged. Particulars: at 10 µM.
The target in assay [6] is T3, Inhibitor of nuclear factor kappa-B kinase subunit alpha (Homo sapiens) (UniProt O15111).
T3 sequence (whole entry): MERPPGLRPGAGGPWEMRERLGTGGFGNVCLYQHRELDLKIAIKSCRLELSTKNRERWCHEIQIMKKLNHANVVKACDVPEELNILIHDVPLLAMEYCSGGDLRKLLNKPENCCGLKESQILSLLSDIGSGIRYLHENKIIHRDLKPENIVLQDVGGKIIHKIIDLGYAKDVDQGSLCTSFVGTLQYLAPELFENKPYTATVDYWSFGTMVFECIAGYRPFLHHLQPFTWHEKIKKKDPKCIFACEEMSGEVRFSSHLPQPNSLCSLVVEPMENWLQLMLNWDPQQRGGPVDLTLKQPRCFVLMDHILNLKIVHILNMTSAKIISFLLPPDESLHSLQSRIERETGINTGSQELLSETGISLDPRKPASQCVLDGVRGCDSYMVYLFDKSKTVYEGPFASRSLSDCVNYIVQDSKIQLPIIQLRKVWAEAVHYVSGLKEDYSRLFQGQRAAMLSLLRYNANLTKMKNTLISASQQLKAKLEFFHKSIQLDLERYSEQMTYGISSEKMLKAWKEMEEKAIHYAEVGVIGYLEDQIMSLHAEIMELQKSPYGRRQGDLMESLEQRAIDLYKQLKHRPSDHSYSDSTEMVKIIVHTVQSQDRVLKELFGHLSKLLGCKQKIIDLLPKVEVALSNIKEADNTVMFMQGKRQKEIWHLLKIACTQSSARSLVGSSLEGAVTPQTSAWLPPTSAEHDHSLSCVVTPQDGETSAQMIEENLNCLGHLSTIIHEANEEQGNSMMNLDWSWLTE
The following applies: at 1 µM.

In assay [7] the target is T3, Inhibitor of nuclear factor kappa-B kinase subunit alpha (Homo sapiens). The following applies: at 10 µM.
Assay [8] has as its target T4, Inhibitor of nuclear factor kappa-B kinase subunit beta (Homo sapiens) (UniProt O14920).
T4 sequence (whole entry): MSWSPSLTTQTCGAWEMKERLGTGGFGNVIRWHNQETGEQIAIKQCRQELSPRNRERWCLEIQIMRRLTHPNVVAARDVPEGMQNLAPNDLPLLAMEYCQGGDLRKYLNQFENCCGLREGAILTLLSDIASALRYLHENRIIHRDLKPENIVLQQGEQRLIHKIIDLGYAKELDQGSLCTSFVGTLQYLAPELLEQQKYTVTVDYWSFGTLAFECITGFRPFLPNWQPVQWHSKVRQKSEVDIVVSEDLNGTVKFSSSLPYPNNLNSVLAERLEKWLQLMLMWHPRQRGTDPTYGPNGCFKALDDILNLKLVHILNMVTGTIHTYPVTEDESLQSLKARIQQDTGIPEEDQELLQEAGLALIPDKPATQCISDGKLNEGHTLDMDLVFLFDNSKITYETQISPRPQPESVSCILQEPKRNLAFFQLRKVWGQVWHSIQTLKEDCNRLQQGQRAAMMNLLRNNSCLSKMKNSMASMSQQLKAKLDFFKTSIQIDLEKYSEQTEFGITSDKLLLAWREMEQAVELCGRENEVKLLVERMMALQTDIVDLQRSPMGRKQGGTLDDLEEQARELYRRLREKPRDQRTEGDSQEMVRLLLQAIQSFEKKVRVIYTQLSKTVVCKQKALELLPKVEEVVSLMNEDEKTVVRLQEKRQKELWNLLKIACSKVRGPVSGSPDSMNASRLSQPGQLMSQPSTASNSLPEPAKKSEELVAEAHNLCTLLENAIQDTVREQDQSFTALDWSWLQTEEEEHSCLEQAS
The following applies: at 10 µM.

Assay [9] addresses Insulin receptor (Homo sapiens) (UniProt P06213). Particulars: at 1 µM.

Chain of Insulin receptor (Homo sapiens) (P06213 28-758 limits assumed): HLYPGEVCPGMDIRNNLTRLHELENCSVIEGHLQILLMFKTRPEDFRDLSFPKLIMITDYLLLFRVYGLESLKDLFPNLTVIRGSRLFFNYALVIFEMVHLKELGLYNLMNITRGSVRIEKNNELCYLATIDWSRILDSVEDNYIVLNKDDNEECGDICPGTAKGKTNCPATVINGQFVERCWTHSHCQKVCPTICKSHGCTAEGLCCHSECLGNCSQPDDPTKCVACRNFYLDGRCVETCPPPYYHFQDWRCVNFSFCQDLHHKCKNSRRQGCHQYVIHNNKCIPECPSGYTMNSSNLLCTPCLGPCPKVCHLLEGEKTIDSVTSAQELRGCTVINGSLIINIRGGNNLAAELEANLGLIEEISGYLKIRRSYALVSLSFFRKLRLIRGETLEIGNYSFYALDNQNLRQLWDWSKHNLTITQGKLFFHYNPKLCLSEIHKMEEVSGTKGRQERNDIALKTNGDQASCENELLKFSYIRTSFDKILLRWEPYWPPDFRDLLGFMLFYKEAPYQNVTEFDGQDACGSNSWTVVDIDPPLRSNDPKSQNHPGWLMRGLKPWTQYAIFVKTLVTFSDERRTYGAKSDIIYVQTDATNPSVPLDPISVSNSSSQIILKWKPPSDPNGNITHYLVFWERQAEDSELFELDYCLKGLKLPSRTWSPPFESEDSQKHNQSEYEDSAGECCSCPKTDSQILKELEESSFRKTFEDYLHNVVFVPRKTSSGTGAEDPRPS
Chain of Insulin receptor (Homo sapiens) (P06213 763-1382 limits assumed): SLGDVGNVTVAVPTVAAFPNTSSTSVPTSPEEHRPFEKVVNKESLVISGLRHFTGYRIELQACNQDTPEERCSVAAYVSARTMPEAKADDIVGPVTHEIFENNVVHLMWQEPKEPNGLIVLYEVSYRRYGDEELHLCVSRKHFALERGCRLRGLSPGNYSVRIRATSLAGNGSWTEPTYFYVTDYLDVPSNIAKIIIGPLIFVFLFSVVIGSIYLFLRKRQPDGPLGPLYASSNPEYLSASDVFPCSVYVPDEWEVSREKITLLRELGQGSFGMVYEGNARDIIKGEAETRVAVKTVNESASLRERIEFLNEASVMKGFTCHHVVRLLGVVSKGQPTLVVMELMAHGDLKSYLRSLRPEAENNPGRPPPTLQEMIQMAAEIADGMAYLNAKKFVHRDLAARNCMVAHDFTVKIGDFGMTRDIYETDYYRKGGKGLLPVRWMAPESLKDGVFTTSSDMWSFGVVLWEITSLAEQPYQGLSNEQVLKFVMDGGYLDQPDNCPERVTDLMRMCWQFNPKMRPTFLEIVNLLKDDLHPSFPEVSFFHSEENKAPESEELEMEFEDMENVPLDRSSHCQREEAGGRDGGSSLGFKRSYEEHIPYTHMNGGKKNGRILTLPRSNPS

The term residual activity denotes the signal under treatment as a percentage of the control signal. For the compound `Nc1ncnc2c1c(-c1ccc(Oc3ccccc3)cc1)cn2C1CCCC1`, the residual activity is 54% in [1]; 76% in [2]; 72% in assay [3]; 100% in assay [4]; 58% in assay [5]; 104% in assay [6]. Moreover, the residual activity stood at 103% in [7], 91% in [8] and 96% in assay [9].
